Screening results: PubChem, National Center for Advancing Translational Sciences (NCATS)
HT1080 IDH1KD tx – HT-1080 IDH1 knockdown cell toxicity (counter line); HT-1080 IDH1 knockdown viability, ATP luminescence, 48 h; Potency, µM (titrated, usually from 46.1 µM), for the others: top-dose activity, negative = toxicity, hits mostly cytotoxic; 360,000 compounds, 2% hits;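 also: potency is read from the fitted curve at half-maximal effect; 0% = DMSO wells and -100% = cell-free medium wells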
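HT-1080-IDH1KD cells (IDH1 knocked down), 750/well in RPMI with 5% FBS, treated with compound 48 h at 37 degrees C. Viability by CellTiter-Glo luminescence, normalised to DMSO and no-cell wells; concentration-response curves classed.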
TDP1 cell noCPT – qHTS for Inhibitors of human tyrosyl-DNA phosphodiesterase 1 (TDP1): qHTS in cells in absence of CPT. 420,000 compounds, 15% hits. AID 686978, 2013. Potency, µM (top dose mostly 46.2 µM), inactives show top-dose activity change, negative = growth inhibition, hits mostly inhibitors. DT40 Tdp1-/- hTDP1 cells, no CPT, ATP luminescence, 48 h; also: potency is read from the fitted curve at half-maximal effect; nearly all actives have a fitted effect of over 55% in size
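Camptothecin absent (DMSO only). Human TDP1-complemented DT40 knockout cells, 400 cells/well, 37 °C for minimum 48 hr; ATP measured via CellTiter-Glo, 30 min dark incubation, luminescence.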
HT1080-NT tox – kills 2HG-producing HT-1080-NT fibrosarcoma cells; 360,000 compounds, 1.6% hits; Potency, µM (top dose mostly 46.1 µM), inactives show at the top dose activity, negative = less viability, hits mostly cytotoxic; HT-1080-NT fibrosarcoma viability, CellTiter-Glo ATP luminescence, 48 h;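 also: NT is the 2HG producing partner of a matched IDH1 knockdown line; potency is read from the fitted curve at half-maximal effect; 0% = DMSO-treated cells and -100% = media-only wells without cells; nearly all actives have a fitted effect of over 55% in size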
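Toxicity toward the 2HG-producing NT line was scored as %Activity, normalised to DMSO and no-cell wells, from CellTiter-Glo luminescence after 48 hours' treatment.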
12-LOX inh – blocks human arachidonate 12S-lipoxygenase; P18054; purified 12hLO, xylenol orange hydroperoxide absorbance; Potency, µM (highest dose often 108 µM), without a hit: at the highest dose activity change, negative = inhibition, most hits filed as inhibitors; 580,000 compounds, 1.1% hits; AID 1671190; also: potency is read from the fitted curve at half-maximal effect
Target sequence (P18054 whole entry, looked up): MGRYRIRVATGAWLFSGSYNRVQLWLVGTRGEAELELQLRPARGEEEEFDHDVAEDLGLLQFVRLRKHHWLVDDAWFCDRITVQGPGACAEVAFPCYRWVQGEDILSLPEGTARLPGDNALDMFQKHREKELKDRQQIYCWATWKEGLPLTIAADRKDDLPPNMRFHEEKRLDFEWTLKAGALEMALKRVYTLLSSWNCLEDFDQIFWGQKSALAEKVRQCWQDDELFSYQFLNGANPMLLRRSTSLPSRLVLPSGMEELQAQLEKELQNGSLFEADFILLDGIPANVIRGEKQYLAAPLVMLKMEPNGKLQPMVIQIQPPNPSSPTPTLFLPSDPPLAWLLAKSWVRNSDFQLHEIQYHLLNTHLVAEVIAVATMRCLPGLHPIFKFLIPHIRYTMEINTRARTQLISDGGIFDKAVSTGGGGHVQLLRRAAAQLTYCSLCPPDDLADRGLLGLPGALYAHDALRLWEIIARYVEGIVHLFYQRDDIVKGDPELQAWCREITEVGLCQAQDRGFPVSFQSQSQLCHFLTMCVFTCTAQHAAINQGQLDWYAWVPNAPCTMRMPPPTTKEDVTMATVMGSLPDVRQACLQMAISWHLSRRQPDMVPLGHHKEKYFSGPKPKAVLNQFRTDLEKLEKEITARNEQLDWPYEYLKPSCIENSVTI
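Purified human 12hLO (150 nM final) in 25 mM Hepes, 0.01% Triton X-100, pH 7.0 was preincubated 15 min at room temperature with compound. Then 40 uM arachidonic acid was added, 30 min. Hydroperoxide was read by Fe-XO absorbance ratio 573/405 nm.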
DT40 TDP1 CPT – DT40-hTDP1 cell growth loss with CPT; Potency, µM (highest dose often 46.2 µM), inactives show top-dose activity change, negative = growth inhibition, actives largely listed as inhibitors; 420,000 compounds, 12% hits; chicken DT40 Tdp1-/-;hTDP1 cells + 20 nM CPT, ATP luminescence, 48 h; AID 686979; also: potency is read from the fitted curve at half-maximal effect; nearly all actives have a fitted effect of over 55% in size
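Cell growth measured by CellTiter-Glo luminescence after a minimum 48 h, 37 C compound exposure with 20 nM CPT in Tdp1-knockout DT40 cells stably expressing hTDP1, seeded 400/well; qHTS titration format.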
IL1B secr inh – inhibitors of inflammasome signaling (IL-1 beta secretion); activity change, % at 57.5 µM; AID 743279; 360,000 compounds, 4.7% hits; THP-1 LPS/ATP IL-1B secretion, AlphaLISA, 16 h; active compounds read low; in the data active = activity change below about -50%; inconclusive = mostly about -30% to -49%
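Secreted IL-1B measured by AlphaLISA bead assay after 16 h compound exposure of THP-1 cells; compounds (final up to 57.5 uM) added 1 h before LPS (250 ng/mL) and ATP (1.25 mM) stimulation; lower signal means less secretion.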
* = called active by the depositor; ? = inconclusive; . = no result shown; [ ] = dose if it differs, or a comment. The sample as a whole holds a higher share of hits than the screen did. Unless noted, calls follow the shape of the dose curve; as a rule, active = well fitted curve in the direction sought with a large enough effect; inconclusive = small, poorly fitted or top-dose-only effect, or another doubt; inactive = no such curve, though single readings can be large; an effect the other way counts as inactive or inconclusive. Unless noted, % is scaled to controls: 0 for no effect and ±100 for the full control effect.

SMILES | HT1080 IDH1KD tx | TDP1 cell noCPT | HT1080-NT tox | 12-LOX inh | DT40 TDP1 CPT | IL1B secr inh
O=C(Cn1nc2n(c1=O)CCCC2)NCCc1ccc(Cl)cc1 | . | . | . | 30.2% | . | .
COc1ccc(C(=O)N2CCC3(CCN(Cc4ccccc4OC)CC3)CC2)cc1 | . | -15.3% | . | 2.1%[57.4 µM] | 9.3% | .
COc1cc(Cl)c(NC(=O)CN(C)S(=O)(=O)c2ccc3[nH]c4c(c3c2)CCCC4)c(OC)c1 | . | 18.4µM* | . | -22.2% | 23.1µM* | .
COc1ccc(-c2oc3ccc(-c4cc(OC)c(OC)c(OC)c4)cc3c2C(=O)c2ccc(OC)nc2)cc1 | -0.1% | ? | 1.2% | -44.0% | ? | -3.8
CCn1c(Cn2nnc(-c3ccccc3)n2)nnc1SCc1ccc(Cl)c(Cl)c1 | ? | 23.1µM* | ? | -21.7% | 20.6µM* | -0.7
CCOc1ccc(N(C(C)C(=O)N/N=C(\C)c2cccc(NC(=O)c3ccccc3)c2)S(C)(=O)=O)cc1 (stereo unspecified) | -2.2% | 18.4µM* | -2.7% | 16.1% | 18.4µM* | ?
Cc1cc(C)c2oc(C(=O)Nc3onc4c3CC(C)CC4)cc(=O)c2c1 (stereo unspecified) | . | . | . | 2.8% | . | .
O=C(Nc1ccc2oc(-c3ccncc3)nc2c1)c1cccc2ccccc12 | . | . | . | -25.9% | . | .
O=C(/C=C/c1ccc(OCCCF)cc1)N1CCN(Cc2ccccc2)CC1 | -16.8% | ? | -0.3% | -0.7% | 1.2% | -52.6*
Cc1ccc(OCC(=O)OCC(=O)c2ccc(Cl)cc2)cc1C | . | . | . | -6.3% | . | .
CN([C@@H](C(=O)OC(C)(C)C)c1ccccc1)S(=O)(=O)c1cccc(S(=O)(=O)N(C)[C@@H](C(=O)OC(C)(C)C)c2ccccc2)c1 | 13.0% | ? | 5.1% | -0.3% | 13µM* | 16.5
CCOc1cc(C(=S)N2CCOCC2)cc(Br)c1OS(=O)(=O)c1ccccc1 | -13.1% | 23.1µM* | 1.9% | -15.6% | ? | -18.4
Cc1cccc(-c2cccc3c4c([nH]c23)[C@@H]2C[C@H](N(C)C(=O)NC3CCCCC3)[C@H]([C@H](C)O)C(=O)N2CC4)c1 | . | . | . | 5.5% | . | .
C=CCOc1ccc(/C=N/Nc2ccccn2)cc1OC | -14.4% | 25.9µM* | -2.6% | -12.2% | -28.0% | -11.1
Cc1ccc2oc(=O)c3cc(C(=O)Nc4ccc(F)cc4F)sc3c2c1 | . | 25.9µM* | . | -43.9% | ? | .
COc1ccccc1C(=O)OCc1cc(=O)n2nc(C3CCCCC3)sc2n1 | . | ? | . | -2.6% | -9.6% | .
CC(C)=CCC/C(C)=C/CC/C(C)=C/CCC(=O)OC/C=C(\C)CCC=C(C)C | . | -12.6% | . | . | -3.4% | .
C#Cc1ccc(CN2CCN(CCCc3ccccc3)C(CCO)C2)cc1 (stereo unspecified) | -15.4% | ? | -1.1% | 6.5% | -14.5% | -55.0*
Cc1ccc(C)c(S(=O)(=O)NCCCc2ccccc2)c1 | -13.7% | -15.0% | -10.2% | -9.7% | 31.6% | -56.9*
COc1ccc(/C=C/c2c(-c3ccc(OC)cc3)oc(=O)c3cc(OC)c(OC)cc23)cc1 | 9.9% | ? | -3.3% | -17.8% | ? | 24.5
CCOC(=O)C(C(=O)OCC)N(C#N)c1nc(N(C)C)nc(N(C)C)n1 | -21.8% | -11.6% | -20.9% | -0.3% | 10.3% | -99.7*
COc1ccc(-n2c(-c3ccc(Cl)cc3)c[nH]c2=S)cc1 | -4.4% | -8.4% | 4.8% | ? | -21.5% | -10.2
O=C(O)CNS(=O)(=O)c1ccccc1Br | . | . | . | -30.8% | . | .
CC(C)c1nc2sc3c(NCc4ccco4)ncnc3c2c2c1COC(C)(C)C2 | ? | 23.1µM* | -25.8% | 8.8% | 18.4µM* | ?
Cc1cccc(C)c1-n1nnnc1C(c1ccnc2ccccc12)N(CCN(C)C)Cc1ccccc1 (stereo unspecified) | 20.6µM* | ? | 20.6µM* | 2.9% | ? | ?
Cc1cc(F)ccc1OC1CN([S+](=O)([O-])CCC(F)(F)F)C1 | . | . | . | 19.3% | . | .
Cc1ccc([C@H]2C[C@@H](O)[C@H](n3cc(C4CC4)nn3)CN2C(=O)C2CCCCC2)cc1 | -13.3% | ? | -1.1% | ? | -108.2% | 16.3
